Rows were chosen to be rich in hits. Some 3.3% of all compounds tested hit in one or more screens of this group.
UBC13 polyUb: human UBC13 polyubiquitination inhibition; P61088; UBC13 polyubiquitin chain formation, TR-FRET; inhibition, % at 20 µM; 330,000 tested, 0.47% active; AID 485273; in the data active = inhibition above about 45%, passing the limit was not always enough; inconclusive = no clear call, values can overlap the other calls
Target sequence (P61088 whole entry, looked up): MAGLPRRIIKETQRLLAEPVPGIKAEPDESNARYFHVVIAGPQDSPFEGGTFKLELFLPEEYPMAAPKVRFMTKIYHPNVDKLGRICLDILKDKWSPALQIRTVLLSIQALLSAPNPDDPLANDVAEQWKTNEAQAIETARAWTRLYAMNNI
HGIII-sPLA2 inh: Inhibits HGIII-sPLA2 liposome hydrolysis, primary screen; QFRET BODIPY PC-A2 liposome hydrolysis, fluorescence; inhibition, % at 12.2 µM; 370,000 tested, 0.56% active; AID 743126;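 active = inhibition above mean plus 3 SD of compounds lying within the high and low control bounds, cut at about 19% in these data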;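 note: 0% = median of test compound wells and 100% = no enzyme DMSO wells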
NR3A LBD binder: modulates the human NR3A ligand-binding domain | NR3A LBD differential scanning fluorimetry, Tm shift; 0% = protein alone, 100% = glycine-bound protein | Tm shift relative to glycine control, % at 25 µM | 340,000 tested, 2.5% active;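 active = melting temperature shift of at least 10% of the positive control shift, at one fixed dose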
UBC9 SUMO inh: blocks human SUMOylation mediated by UBC9 | P63279 | HTRF SUMOylation assay, SAE1/SAE2 + UBC9, in vitro | inhibition, % at 35 µM | 290,000 tested, 0.36% active; in the data active = inhibition above about 50%, passing the limit was not always enough; inconclusive = no clear call, values can overlap the other calls
Target sequence (P63279 whole entry, looked up): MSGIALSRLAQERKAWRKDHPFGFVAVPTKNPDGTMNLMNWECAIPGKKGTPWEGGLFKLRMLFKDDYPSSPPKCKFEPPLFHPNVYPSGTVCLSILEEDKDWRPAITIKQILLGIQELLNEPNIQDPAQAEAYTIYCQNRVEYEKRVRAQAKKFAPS
* = called active by the depositor.

O=C(Nc1ccc(Oc2ccccc2)cc1)C1CCN(c2nnc(-n3cccc3)s2)CC1 was read as HGIII-sPLA2 inh 8.
`O=C(COC(=O)C1=COCCO1)Nc1cccc(S(=O)(=O)N2CCOCC2)c1` gave UBC13 polyUb -4, HGIII-sPLA2 inh -2, NR3A LBD binder 11* and UBC9 SUMO inh 3.
N#C/C(=C\c1ccc(Sc2ccc(Cl)cc2)o1)c1nc2ccccc2[nH]1 was read as HGIII-sPLA2 inh 4, NR3A LBD binder 15* and UBC9 SUMO inh 13.
`Cc1ccccc1CN1CCCCC(NC(=O)c2ccc(Br)cc2)C1=O` (configuration not stated) gave HGIII-sPLA2 inh -4.
COc1ccc(-c2ccc([C@H]3[C@H]4C=CC[C@@H](C)[C@@H]4C(=O)N3Cc3ccccc3)c(F)c2)cc1 was read as UBC13 polyUb -8, HGIII-sPLA2 inh 2, NR3A LBD binder 16* and UBC9 SUMO inh -25.
Cc1ccc2nc(-c3ccc(NC(=O)CSc4nnc(-c5ccccc5)n4Cc4ccco4)cc3)sc2c1 was read as HGIII-sPLA2 inh -16.
`O=C(CSc1nc2ncc(Cl)cc2[nH]1)c1c[nH]c2ccccc12` gave UBC13 polyUb -18, HGIII-sPLA2 inh -20, NR3A LBD binder 6 and UBC9 SUMO inh 34.
For CCOc1ccccc1/C=N/n1c(C2CCCCC2)n[nH]c1=S the results were UBC13 polyUb -5, HGIII-sPLA2 inh 13, NR3A LBD binder 1 and UBC9 SUMO inh -12.
Screening COc1cccc(NC(=S)NC(=O)Cc2ccccc2)c1 returned UBC13 polyUb 6, HGIII-sPLA2 inh -8 and NR3A LBD binder 4.
For COc1ccc(Cl)cc1Nc1nc(N)c2ccccc2n1 the results were UBC13 polyUb 7, HGIII-sPLA2 inh -7, NR3A LBD binder 16* and UBC9 SUMO inh -3.
Screening Cc1cc(Nc2ncc(Cl)cc2Cl)n(-c2ccccc2)n1 returned UBC13 polyUb -2, HGIII-sPLA2 inh 4, NR3A LBD binder 11* and UBC9 SUMO inh 5.
For COc1ccc(Nc2nc(-c3cccc(OC)c3O)nc3ccccc23)cc1 the results were UBC13 polyUb 2, HGIII-sPLA2 inh -27, NR3A LBD binder 11* and UBC9 SUMO inh -8.
O=C(NC(=S)Nc1ccc(O)cc1)c1cncc(Br)c1 was read as UBC13 polyUb 0, HGIII-sPLA2 inh 22* and NR3A LBD binder 0.
CCNc1c2c3c(cccc3n(C)c1=O)C(=O)c1ccccc1-2 was read as UBC13 polyUb -310, NR3A LBD binder 4 and UBC9 SUMO inh 38.
For CC(=O)OC12CCCN(C1)/C(=C/c1ccccc1)C2 (configuration not stated) the results were HGIII-sPLA2 inh 2.
For Cc1cccc(-c2cccc3c4c([nH]c23)[C@@H]2C[C@H]3[C@@H](C(=O)N2CC4)[C@H](C)ON3C)c1 the results were HGIII-sPLA2 inh -7.
`C=CCN(C(=O)Nc1ccc(F)cc1)C1CC(=O)N(c2ccc(OC)cc2)C1=O` (configuration not stated) gave UBC13 polyUb 2, HGIII-sPLA2 inh -6, NR3A LBD binder -2 and UBC9 SUMO inh 7.
For N#Cc1cccc(C(=O)N2CCC(Oc3cccnc3)CC2)c1 the results were HGIII-sPLA2 inh -3.
CC(COc1cccc([N+](=O)[O-])c1)CN1CCC(C(O)(c2ccccc2)c2ccccc2)CC1 (configuration not stated) was read as HGIII-sPLA2 inh -11.
`O=[N+]([O-])c1cccc(NC(=S)Nc2nc(-c3ccccc3Cl)cs2)c1` gave UBC13 polyUb -9, HGIII-sPLA2 inh 5, NR3A LBD binder 17* and UBC9 SUMO inh 13.
Screening COc1ccc2c(c1)OC[C@H]1[C@H]2N2C(=O)c3ccc(C)cc3NC(=O)[C@@]2(C)[C@H]1c1ccccc1 returned UBC13 polyUb -5, HGIII-sPLA2 inh 40* and NR3A LBD binder -5.
For CCCCOC(=O)c1ccc(NC(=O)Nc2ccc(OC)c(OC)c2)cc1 the results were UBC13 polyUb 3, HGIII-sPLA2 inh -51, NR3A LBD binder 19* and UBC9 SUMO inh -12.
O=C(Cn1cnc2ccccc2c1=O)N1CCN(C(=O)C2CCCO2)CC1 (configuration not stated) was read as HGIII-sPLA2 inh 3.
CC(=O)Nc1ccc2c(c1)CCc1ccccc1-2 was read as UBC13 polyUb -5, HGIII-sPLA2 inh 7, NR3A LBD binder 10* and UBC9 SUMO inh -5.
Screening COCCN1C(=O)C2=C(C1=O)C1N(C)c3ccccc3[C@@]13C[C@@H](CO)N(C(C)=O)C3=N2 (some centres not stated) returned HGIII-sPLA2 inh 7.
For COc1cc(N=Nc2cccc(S(N)(=O)=O)c2)c2ccccc2c1N the results were HGIII-sPLA2 inh -20, NR3A LBD binder 13* and UBC9 SUMO inh 20.
For CC(=O)C1=C(NC(=O)c2ccccc2F)C[C@@H]2[C@H]1C2(C)C the results were UBC13 polyUb 0, HGIII-sPLA2 inh -9, NR3A LBD binder 14* and UBC9 SUMO inh 0.
Nc1nonc1-n1nnc(C(=O)N/N=C/c2cccc(F)c2)c1CN1CCCC1 was read as UBC13 polyUb -5, HGIII-sPLA2 inh 3 and NR3A LBD binder -5.
For CCOC(=O)c1cc(CN2CCOCC2)oc1-c1ccccc1 the results were UBC13 polyUb -7, HGIII-sPLA2 inh -1, NR3A LBD binder 10* and UBC9 SUMO inh 2.
Screening O=C(O)c1ccc(N2C(=O)/C(=C/C=C/c3ccccc3)SC2=S)cc1 returned UBC13 polyUb -10, HGIII-sPLA2 inh 1, NR3A LBD binder 4 and UBC9 SUMO inh 2.
For CC(=O)Nc1sc(N/N=C/c2ccc(O)cc2)nc1-c1ccc(C)cc1 the results were UBC13 polyUb -3, HGIII-sPLA2 inh -11, NR3A LBD binder 0 and UBC9 SUMO inh -2.
Screening O=C(Nc1ccc(S(=O)(=O)N2CCOCC2)cc1)c1cc(-c2cc(Cl)ccc2O)n[nH]1 returned UBC13 polyUb 9, HGIII-sPLA2 inh -24, NR3A LBD binder 36* and UBC9 SUMO inh -18.
`COC(=O)[C@]12C=CCN1[C@@H](c1ccc(Cl)cc1)c1c(c3ccccc3n1S(=O)(=O)c1ccc(C)cc1)C2` gave HGIII-sPLA2 inh 5.
Screening COc1ccc(CCn2c(N)c(C(=O)NCc3ccco3)c3nc4ccccc4nc32)cc1 returned UBC13 polyUb -21, HGIII-sPLA2 inh -21, NR3A LBD binder 1 and UBC9 SUMO inh 100*.
For CCN(C(=O)C1CCCN1S(=O)(=O)c1cccnc1)c1ccccc1 (configuration not stated) the results were HGIII-sPLA2 inh 2.
COc1cc(/C=N/Nc2ccc(C(=O)O)cc2)ccc1O was read as UBC13 polyUb -4, HGIII-sPLA2 inh -1, NR3A LBD binder 27* and UBC9 SUMO inh 5.
CCCCNC(=O)C[C@H]1C[C@@]2(C(=O)OC)C(=C[C@H](C(C)(C)C)O[C@@H]2C)N(Cc2ccc(Cl)cc2Cl)C1=O was read as HGIII-sPLA2 inh -10.
Screening CC(=O)Nc1cccc(-c2csc(Nc3ccc(C)cn3)n2)c1 returned UBC13 polyUb 13, HGIII-sPLA2 inh -33, NR3A LBD binder 27* and UBC9 SUMO inh -5.

From PubChem BioAssay
